Source: PubChem BioAssay AID493115 (The Scripps Research Institute Molecular Screening Center, 2011)
Some of the results follow. Active and inactive are the calls of the source.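 Rule for the calls: active = mean activation above a set limit carried over from the earlier primary screen; inactive = the rest.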

Target: Caspase-7 (Homo sapiens) (UniProt P55210)
Assay: activation of procaspase-7 enzyme – biochemical, absorbance, human, dual procaspase-3/-7 activator project, confirmation (AID 493115);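 note: 0% = DMSO only and 100% = DMSO with added 5 µM PC-7 enzyme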
Details: recombinant procaspase-7, Ac-DEVD-pNA absorbance 405 nm; at 8.5 µM; active compounds read high; D23A/D198A/D206A mutant that cannot self-cleave

Sequence of Caspase-7 (Homo sapiens) (P55210 whole entry D23A/D198A/D206A): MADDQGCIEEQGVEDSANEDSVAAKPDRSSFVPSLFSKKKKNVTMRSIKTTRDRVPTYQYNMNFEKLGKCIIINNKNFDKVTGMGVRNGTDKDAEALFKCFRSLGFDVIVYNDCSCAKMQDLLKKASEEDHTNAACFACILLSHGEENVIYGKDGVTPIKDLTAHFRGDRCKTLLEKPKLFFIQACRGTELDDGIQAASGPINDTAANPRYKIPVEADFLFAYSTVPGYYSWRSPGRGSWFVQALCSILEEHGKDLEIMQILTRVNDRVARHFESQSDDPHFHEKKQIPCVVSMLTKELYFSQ

activation, inactive:
CNS(=O)(=O)c1cccc(C(=O)NC2CCCc3ccccc32)c1 (stereo not given) 0.28%
O=C1OCCN1C(=O)[C@H]1[C@H](c2ccc(F)cc2)C(c2ccccc2)=NN1c1ccc(Br)cc1 -35.1%
COc1ccc(Nc2ncc(C(=O)N3CCN(c4ccccc4OC)CC3)c3ccccc23)cc1 2.22%
COc1ccc(/C=N/Nc2nc3ccccc3c(=O)[nH]2)cc1 0.2%
CCN(CC)c1ccc2oc(=O)c(C)nc2c1 -21%
CC(=O)Oc1ccc2c(C)c(CC(C)O)c(=O)oc2c1 (stereo not given) -34%
COc1ccc2sc(-c3ccc(S(C)(=O)=O)cc3)c(C#Cc3cncn3C)c2c1 -34.2%
CCOC(=O)C1(CCOC)CCN(Cc2cc3ccccc3s2)CC1 2.06%
Fc1ccc(N2N=C(c3cccs3)CC2c2ccco2)c(F)c1 (stereo not given) -34.9%
COc1ccc(-c2onc3ccc(C(C)=O)cc23)cc1 -35.4%
CC1(C)Cc2c(C#N)c(SCc3nc4ccccc4[nH]3)nc(N3CCOCC3)c2CO1 -34.3%
COc1ccc(Nc2ncnc3sc(-c4ccccc4)cc23)c(OC)c1 -12.6%
COc1ccccc1N=Cc1c(O)c2ccccc2oc1=O -13.5%
Nc1cccc2c1C(=O)N(Cc1nnc(-c3ccccc3Br)o1)C2=O -35.8%
CCCCOC(=O)Cn1c(=O)n(CC(=O)OCCCC)c2cc(C)ccc21 0.05%
